Compounds with a hit are over-represented: about 9.3% of the library has one in this group of screens.
FLuc counter: firefly luciferase modulation, counter-screen for miR-21 project; purified FLuc, Km substrates, luminescence inhibition; Potency, µM (series often up to 57.5 µM), without a hit: at the top dose activity change, negative = inhibition, most hits filed as inhibitors; 6.9% of 360,000 active; AID 588342;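 also: plate controls were vehicle for no effect and reference inhibitor for full effect; nearly all actives have a fitted effect of over 55% in size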
Target sequence (P08659 whole entry, looked up): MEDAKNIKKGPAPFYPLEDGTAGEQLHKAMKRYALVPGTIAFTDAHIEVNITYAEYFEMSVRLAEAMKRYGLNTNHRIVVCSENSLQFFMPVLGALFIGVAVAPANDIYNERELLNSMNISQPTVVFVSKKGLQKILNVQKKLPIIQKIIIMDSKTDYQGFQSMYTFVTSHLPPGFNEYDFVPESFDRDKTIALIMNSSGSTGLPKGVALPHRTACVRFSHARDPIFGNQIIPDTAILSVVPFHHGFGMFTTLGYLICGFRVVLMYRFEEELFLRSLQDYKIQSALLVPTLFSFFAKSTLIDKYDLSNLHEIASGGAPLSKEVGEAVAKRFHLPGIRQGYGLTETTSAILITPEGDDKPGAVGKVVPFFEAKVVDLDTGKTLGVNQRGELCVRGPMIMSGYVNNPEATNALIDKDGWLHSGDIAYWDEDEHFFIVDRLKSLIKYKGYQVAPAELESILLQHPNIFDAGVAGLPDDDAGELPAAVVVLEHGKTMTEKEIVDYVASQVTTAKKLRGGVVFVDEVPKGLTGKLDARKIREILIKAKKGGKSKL
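Purified P. pyralis luciferase (10nM final) with 10uM D-luciferin and 10uM ATP (Km levels) in 50mM Tris acetate pH 7.5, 10mM Mg acetate, 0.01% Tween-20, 0.05% BSA; qHTS 6-point titration, ~60 µM downward; luminescence read.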
ELG1 genotoxic: genotoxicity induction in ELG1-luciferase HEK293T cells. 1.3% of 330,000 active. HEK293T ELG1-luciferase reporter, luminescence, 16 h. AID 504466. Potency, µM (series often up to 46 µM), inactives show at the top dose activity change, positive = activation, most hits filed as activators; also: % of control where 0% means no effect; nearly all actives have a fitted effect of over 60% in size
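Step 1: seed 2,000 HEK293T ELG1-luciferase cells per well. Step 2: add compound or DMSO, incubate 16 hr at 37 °C. Step 3: ONE-Glo, 30 min at room temperature, read luminescence.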
ELG1 DNA repair: ELG1-dependent DNA repair inhibition; 2.3% of 330,000 active; HEK293T ELG1-luciferase reporter, luminescence, 16 h; DNA damage induced by 5-fluorouridine; Potency, µM (top dose mostly 46.1 µM), for inactives: top-dose activity change, negative = inhibition, usual class: inhibitors; AID 504467; also: % is scaled to controls: 0 for no effect and ±100 for the full control effect; nearly all actives have a fitted effect of over 55% in size
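Overnight (16 hr) co-exposure of 2,000 cells/well to 5-fluorouridine and compound at 37 °C preceded detection. Luciferase was quantified via ONE-Glo luminescence; loss of signal denotes inhibition.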
NPC1 promoter act: activates the NPC1 promoter. Potency, µM (doses to about 9.22 µM), for the others: at the top dose activation, actives largely listed as activators. 2.4% of 320,000 active. Huh7 NPC1 promoter luciferase reporter, 24 h; also: % of control where 0% means no effect; nearly all actives have a fitted effect of over 60% in size
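Luminescence from an NPC1 promoter-driven luciferase reporter in stably transfected Huh7 cells was measured after 24 h compound treatment at 37 °C, followed by 10 min ambient incubation with luciferase detection reagent.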
SMN2 splice enh: increases expression of the SMN2 splice variant. Potency, µM (titrated, usually from 46.1 µM), inactives show at the highest dose activity change, positive = activation, most hits filed as activators. 2.8% of 210,000 active. HEK293 SMN2-luciferase splicing reporter, luminescence, 30-36 h; also: % of control where 0% means no effect; nearly all actives have a fitted effect of over 55% in size
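qHTS luciferase splicing reporter: luminescence rises when SMN2 exon 7 is included in transfected HEK293 cells. Compound exposure lasted 30-36 h at 37C, with 4.5 mM final sodium butyrate as control, followed by a ONE-Glo read.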
Rab9 promoter act: activators of Rab9 promoter; Potency, µM (doses to about 9.22 µM), without a hit: at the top dose activation, negative = inhibition, actives largely listed as activators; 2.8% of 320,000 active; Huh7 Rab9 promoter-luciferase reporter, luminescence, 24 h; also: % of control where 0% means no effect; nearly all actives have a fitted effect of over 60% in size
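Stable Rab9-luc Huh7, 1500 cells/well, 2 h settle; cmpd in DMSO, 24 h, 37 °C/5% CO2; luciferase reagent 10 min RT; luminescence.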
Active calls of the source: *; ? = inconclusive; · = no result shown; [ ] = remark or other dose. Calls follow the shape of the dose curve; as a rule, active = well fitted curve in the direction sought with a large enough effect; inconclusive = small, poorly fitted or top-dose-only effect, or another doubt; inactive = no such curve, though single readings can be large; an effect the other way counts as inactive or inconclusive. Potency is read from the fitted curve at half-maximal effect.

SMILES	FLuc counter	ELG1 genotoxic	ELG1 DNA repair	NPC1 promoter act	SMN2 splice enh	Rab9 promoter act
COc1ccc(Nc2nc(OC)nc(N3CCOCC3)n2)cc1	-3%	7%	13%	-12%	·	-2%
COc1cccc(OCc2cc(C(=O)N3CCC(c4ccncc4)CC3)no2)c1	-3%	3%	?	-22%	·	-25%
O=C(O)c1ccccc1-c1csc(-c2ccccc2)n1	15µM*	?	?	?	?	4µM*
COc1cc(/C=C2/C(=O)NN(c3ccc(Cl)cc3)C2=O)cc(Br)c1O	27µM*	-4%	0%	1%	·	0%
Cc1ccc(-c2nnc(N)o2)cc1	?	9%	?	0%	15%	-1%
C/C(=N\NC(=O)c1ccc(O)cc1)c1cccc(NC(=O)c2ccccc2C)c1	2.7µM*	7%	29%	0%	·	?
N#Cc1ccsc1NC(=O)COC(=O)c1ccc2ccccc2c1	11µM*	?	?	?	?	0.45µM*
COc1cccc(NC(=O)N2CCN(c3nc(-c4cccc(OC)c4)cs3)CC2)c1	?	-19%	15µM*	-12%	·	-6%
Cc1cc(N/N=C/c2ccc3c(c2)OCO3)nc2ccccc12	2.7µM*	14%	?	?	·	2.5µM*
CC1CCN(C(=O)C2CCCN(S(=O)(=O)c3cccc4nsnc34)C2)CC1 (stereo unspecified)	-4%	-4%	-8%	0%	·	-1%
C=C1c2ccccc2NC(=O)N1c1ccc(OC)cc1	3%	9%	?	-5%	·	0%
O=C(Nc1cccnc1)C(Cc1ccccc1)n1cccc1 (stereo unspecified)	1%	-4%	0%	3%	3%	4%
Cc1ccc(NC(=O)COC(=O)c2ccco2)cc1C	?	1%	11%	-1%	·	-3%
O=C(NCCSc1ccccc1)c1ccc(CN2CCOCC2)cc1	12µM*	?	?	2µM*	·	2µM*
Cc1cc(C2=NNC(=Nc3ccccc3)SC2)c(C)n1C	11µM*	?	?	3.2µM*	?	1.4µM*
O=C(Nc1ccc(Oc2ccc(NC(=O)Nc3ccccc3Cl)cc2)cc1)Nc1ccccc1Cl	-18%	2%	-18%	-4%	·	-11%
O=C1/C(=C/c2ccco2)CCC1C1CCCC1 (stereo unspecified)	8.5µM*	23µM*	?	0%	-9%	-1%
C/C(=N/NC(=O)c1cc2ccccc2cc1O)C1C(=O)c2ccccc2C1=O	17µM*	?	?	22%	?	?
Cc1ccc2c(CC(=O)Nc3ccc(N4CCN(C)CC4)cc3C)coc2c1	8.5µM*	-1%	13%	?	-3%	5%
CC(C)(C)c1ccc(/C=N/N2CCN(c3ccccn3)CC2)cc1	-7%	-5%	?	-4%	·	-5%
COc1ccc(-c2coc3cc(OC4OC(CO)C(O)C(O)C4O)cc(O)c3c2=O)cc1 (stereo unspecified)	?	?	?	2.8µM*	·	2.8µM*
CCNc1ncc2nc(CCc3ccccc3)c(=O)n(C)c2n1	·	·	·	·	13µM*	·
C/C(Cn1nnc([N+](=O)[O-])n1)=N\NC(=O)c1ccccc1O	11µM*	-12%	?	-1%	·	-4%
C/C(=N\NC(=O)c1ccccc1F)c1ccc(C#N)cc1	?	?	?	?	?	4µM*
CC[n+]1c(/C=C/c2ccc(OC(C)=O)c(OC)c2)ccc2ccccc21	19µM*	?	?	-23%	·	-13%
SMILES	FLuc counter	ELG1 genotoxic	ELG1 DNA repair	NPC1 promoter act	SMN2 splice enh	Rab9 promoter act
CN(C)S(=O)(=O)c1cccc(NC(=O)c2cc3ccccc3o2)c1	8.5µM*	6%	?	30%	3%	?
CCOC(=O)c1[nH]c(CN2CCN(c3ccc(OC)cc3)CC2)c(C(=O)OCC)c1C	-1%	5%	18µM*	-4%	·	1%
CCOc1ccc(C(=O)C(C)OC(=O)C2CCN(c3ccc(C(F)(F)F)cn3)CC2)cc1 (stereo unspecified)	-1%	18µM*	-17%	-1%	·	-1%
Cc1oc2c(CN3CCCC3)c(O)ccc2c(=O)c1-c1ccc(Br)cc1	-1%	1%	-10%	2%	-7%	-7%
Cc1c(Cl)cccc1NC(=O)CSc1nc(=O)n(CCCN2CCOCC2)c2c1CCC2	3%	-2%	15%	-1%	·	-7%
CN1CCN(C(=O)C2=C[C@@H](c3coc4ccccc4c3=O)C[C@@H](OCc3ccc(CO)cc3)O2)CC1	-2%	-5%	-4%	-5%	·	1%
CC(C)(C)C(=O)[C@H]1[C@H](c2ccccc2)[C@@]2(N=C(c3ccccc3)OC2=O)C2c3ccccc3C=NN21 (stereo partly specified)	15µM*	3%	?	0%	13%	-1%
CCC(C)c1ccccc1NC(=O)c1cccc(-n2cnnn2)c1 (stereo unspecified)	·	-1%	5%	·	·	·
CC(=O)Nc1ccc(S(=O)(=O)Nc2nc3ccccc3nc2Nc2cccc(O)c2)cc1	?	5%	?	-6%	·	0%
c1ccc(-c2ccc(-c3ccccn3)nn2)nc1	1.3µM*	10%	?	0.32µM*	7.1µM*	0.32µM*
COc1ccc(-c2cn3c(n2)sc2cc(C(=O)Nc4ccc(F)cc4Cl)ccc23)cc1	19µM*	·	·	·	?	·
COC(=O)Nc1nc(Sc2ncc(C(F)(F)F)cc2Cl)n[nH]1	3%	1%	21%	-3%	-3%	0%
Cc1sc2nc3c4ccccc4c(NCc4ccco4)nn3c(=O)c2c1C	7.6µM*	7.1µM*	?	?	10µM*	2.8µM*
Cc1ccc(N2C(=O)C3C(C2=O)C2C=CC3C23CC3)cc1 (stereo unspecified)	11µM*	6%	?	10%	-7%	11%
O=C(Nc1ccc(F)cc1)c1ccc2nc[nH]c2c1	?	5%	?	26%	?	18%
C=CCn1c(C)cc(C(=O)CN2C(=O)NC3(CCCc4ccccc43)C2=O)c1C (stereo unspecified)	19µM*	3%	?	0%	4%	12%
